Where a name gives a salt, the structure may show the parent alone. ± gives the standard deviation of the averaged measurements.
Tests used:
Test in all cases: growth (OD600 after 10 h); higher = more growth (less inhibition)
[1] = system: E. coli TESEC Alr+ wild-type control; settings: compound 0.1 mM; raw OD600 reference: median of DMSO wells 0.241, cell-free background 0.041
Experimental: (§1)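 TESEC Mtb Alr E. coli, or the Alr+ wild-type control, in 384-well plates with Prestwick library compounds at 0.1 mM and 1% DMSO, across arabinose induction levels of 1E3 to 1E7 nM. Growth is read as OD600 after 10 h at 37 °C in triplicate biological replicates.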

[2] = system: E. coli TESEC Mtb Alr; settings: compound 0.1 mM
Experimental: as §1

[3] = system: E. coli TESEC Mtb Asd; settings: compound 0.1 mM
Experimental: (§2)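 TESEC E. coli strains in which the native enzyme is deleted and replaced by arabinose-inducible Mtb Asd, DapB, CysH or TrpD, each grown in its selective medium. Strains were screened against the Prestwick library at 0.1 mM and 1% DMSO in 384-well format at low and high arabinose induction. Growth is read as OD600 after 10 h in triplicate.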

[4] = system: E. coli TESEC Mtb DapB; settings: compound 0.1 mM
Experimental: as §2

[5] = system: E. coli TESEC Mtb Alr; settings: compound 0.1 mM; remark: listed apart in the source
Experimental: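 TESEC Mtb Alr E. coli (ΔaraC ΔtolC ΔentC Δalr ΔdadX, arabinose-inducible Mtb Alr) or the Alr+ wild-type control strain, grown in defined M9-fructose medium without D-alanine in 96-well plates with Prestwick library compounds at 0.1 mM and 1% DMSO. Low Alr induction is 0.1 µM arabinose and high induction is 10 mM arabinose.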

[6] = arabinose 1000 nM, raw OD600 reference: median of DMSO wells 0.294, cell-free background 0.041
[7] = arabinose 10000 nM, raw OD600 reference: median of DMSO wells 0.264, cell-free background 0.041
[8] = arabinose 100000 nM, raw OD600 reference: median of DMSO wells 0.201, cell-free background 0.041
[9] = arabinose 1000000 nM, raw OD600 reference: median of DMSO wells 0.193, cell-free background 0.041
[10] = arabinose 10000000 nM, raw OD600 reference: median of DMSO wells 0.146, cell-free background 0.041
[11] = arabinose induction (level): High, raw OD600 reference: median of DMSO wells 0.331, cell-free background 0.041
[12] = arabinose induction (level): Low, raw OD600 reference: median of DMSO wells 0.417, cell-free background 0.041
[13] = arabinose induction (level): High, raw OD600 reference: median of DMSO wells […], cell-free background 0.041
[14] = arabinose induction (level): Low, raw OD600 reference: median of DMSO wells 0.227, cell-free background 0.041
[15] = arabinose 100 nM, raw OD600 reference: median of DMSO wells 0.413, cell-free background 0.052
[16] = arabinose 10000000 nM, raw OD600 reference: median of DMSO wells […], cell-free background 0.052

| Compound | growth [1] | growth [2, 6] | growth [2, 7] | growth [2, 8] | growth [2, 9] | growth [2, 10] | growth [3, 11] | growth [3, 12] | growth [4, 13] | growth [4, 14] | growth [5, 15] | growth [5, 16] |
| --- | --- | --- | --- | --- | --- | --- | --- | --- | --- | --- | --- | --- |
| N[C@@H](C(=O)N[C@@H]1C(=O)N2C(C(=O)O)=C(Cl)CS[C@H]12)c1ccccc1 [Cefaclor hydrate] | 0.264 ± 0.0067 | 0.315 ± 0.0086 | 0.249 ± 0.0072 | 0.244 ± 0.025 | 0.1991 ± 0.0017 | 0.158 ± 0.021 | 0.333 ± 0.052 | 0.425 ± 0.067 | 0.201 ± 0.0068 | 0.247 ± 0.017 | 0.224 ± 0.036 | 0.354 ± 0.032 |
| COc1ccc(C(=O)CC(=O)c2ccc(C(C)(C)C)cc2)cc1 [Avobenzone] | 0.116 ± 0.017 | 0.188 ± 0.026 | 0.197 ± 0.016 | 0.176 ± 0.02 | 0.107 ± 0.033 | 0.109 ± 0.0074 | 0.277 ± 0.068 | 0.27 ± 0.0061 | 0.202 ± 0.072 | 0.239 ± 0.055 | 0.247 ± 0.058 | 0.267 ± 0.0055 |
| CCC(C)(C)c1ccc(CC(C)CN2C[C@@H](C)O[C@@H](C)C2)cc1 (some centres undefined) [Amorolfine hydrochloride] | 0.0552 ± 0.0076 | 0.107 ± 0.0069 | 0.0519 ± 0.0014 | 0.0591 ± 0.0048 | 0.04143 ± 0.00023 | 0.0502 ± 0.0026 | 0.237 ± 0.052 | 0.284 ± 0.031 | 0.168 ± 0.02 | 0.197 ± 0.017 | 0.0639 ± 0.0015 | 0.0533 ± 0.0014 |
| CC(Oc1ccccc1)C(=O)N[C@@H]1C(=O)N2[C@@H]1SC(C)(C)[C@@H]2C(=O)O (some centres undefined) [Phenethicillin potassium salt] | 0.267 ± 0.018 | 0.311 ± 0.019 | 0.266 ± 0.0071 | 0.223 ± 0.018 | 0.19 ± 0.006 | 0.139 ± 0.0076 | 0.306 ± 0.05 | 0.438 ± 0.011 | 0.226 ± 0.0034 | 0.249 ± 0.02 | 0.398 ± 0.0069 | 0.367 ± 0.0061 |
| CNCCC=C1c2ccccc2CCc2ccccc21 [Nortriptyline hydrochloride] | 0.188 ± 0.014 | 0.181 ± 0.0093 | 0.205 ± 0.011 | 0.155 ± 0.01 | 0.0683 ± 0.00076 | 0.0845 ± 0.0019 | 0.137 ± 0.0013 | 0.179 ± 0.0089 | 0.185 ± 0.025 | 0.195 ± 0.04 | 0.4083 ± 0.0029 | 0.264 ± 0.013 |
| COc1cccc2c1C(=O)c1c(O)c3c(c(O)c1C2=O)C[C@@](O)(C(=O)CO)C[C@@H]3O[C@H]1C[C@H](N)[C@@H](O)[C@H](C)O1 [Epirubicin hydrochloride] | 0.04433 ± 0.00032 | 0.0453 ± 0.0011 | 0.04623 ± 0.00032 | 0.0469 ± 0.0005 | 0.0457 ± 0.00068 | 0.0453 ± 0.0005 | 0.068 ± 0.0071 | 0.0576 ± 0.0035 | 0.0567 ± 0.0034 | 0.0562 ± 0.0015 | 0.0587 ± 0.0013 | 0.0582 ± 0.00053 |
| C[C@]12CC[C@H]3C(=CCc4cc(O)ccc43)[C@@H]1CCC2=O [Equilin] | 0.126 ± 0.0019 | 0.17 ± 0.0095 | 0.226 ± 0.0079 | 0.154 ± 0.0054 | 0.0878 ± 0.0015 | 0.125 ± 0.0018 | 0.159 ± 0.0023 | 0.258 ± 0.044 | 0.174 ± 0.0089 | 0.183 ± 0.017 | 0.388 ± 0.0096 | 0.163 ± 0.0075 |
| CC(CN(C)C)C(C)(O)Cc1ccc(Cl)cc1 (centres undefined) [Clobutinol hydrochloride] | 0.221 ± 0.0026 | 0.263 ± 0.018 | 0.265 ± 0.0075 | 0.197 ± 0.0069 | 0.181 ± 0.0066 | 0.142 ± 0.013 | 0.222 ± 0.015 | 0.353 ± 0.1 | 0.187 ± 0.0091 | 0.222 ± 0.026 | 0.405 ± 0.0082 | 0.3421 ± 0.0029 |
| O=C(O)CCc1nc(-c2ccccc2)c(-c2ccccc2)o1 [Oxaprozin] | 0.143 ± 0.0053 | 0.169 ± 0.0038 | 0.206 ± 0.0029 | 0.102 ± 0.0063 | 0.0905 ± 0.0025 | 0.0775 ± 0.0013 | 0.223 ± 0.022 | 0.165 ± 0.0041 | 0.139 ± 0.0021 | 0.152 ± 0.0088 | 0.3746 ± 0.0018 | 0.128 ± 0.0076 |
| CC(C)(Oc1ccc(C2CC2(Cl)Cl)cc1)C(=O)O (centres undefined) [Ciprofibrate] | 0.205 ± 0.046 | 0.263 ± 0.0056 | 0.273 ± 0.0078 | 0.154 ± 0.004 | 0.187 ± 0.016 | 0.123 ± 0.0026 | 0.26 ± 0.032 | 0.303 ± 0.051 | 0.203 ± 0.018 | 0.207 ± 0.012 | 0.43 ± 0.0055 | 0.312 ± 0.016 |
| NS(=O)(=O)c1cc2c(cc1Cl)NC(C(Cl)Cl)NS2(=O)=O (centres undefined) [Trichlormethiazide] | 0.243 ± 0.0058 | 0.296 ± 0.021 | 0.278 ± 0.0046 | 0.2 ± 0.013 | 0.195 ± 0.015 | 0.139 ± 0.0024 | 0.331 ± 0.037 | 0.448 ± 0.033 | 0.191 ± 0.0022 | 0.246 ± 0.041 | 0.408 ± 0.0097 | 0.357 ± 0.01 |
| C[C@H]1C[C@H]2[C@@H]3CCC4=CC(=O)C=C[C@]4(C)[C@@]3(F)[C@@H](O)C[C@]2(C)[C@@]1(O)C(=O)CO [Betamethasone] | 0.184 ± 0.0078 | 0.231 ± 0.031 | 0.256 ± 0.002 | 0.154 ± 0.0079 | 0.134 ± 0.0038 | 0.131 ± 0.0027 | 0.273 ± 0.096 | 0.36 ± 0.054 | 0.198 ± 0.033 | 0.211 ± 0.064 | 0.406 ± 0.0084 | 0.257 ± 0.0044 |
| CN(C)c1ccc(O)c2c1C[C@H]1C[C@H]3[C@H](N(C)C)C(=O)C(C(N)=O)=C(O)[C@@]3(O)C(=O)C1=C2O [Minocycline hydrochloride] | 0.0402 ± 0.00064 | 0.0422 ± 0.00083 | 0.0402 ± 0.00026 | 0.0426 ± 0.00055 | 0.0397 ± 0.00075 | 0.0426 ± 0.00067 | 0.06847 ± 0.00055 | 0.0692 ± 0.0029 | 0.0606 ± 0.01 | 0.0519 ± 0.0019 | 0.0623 ± 0.0026 | 0.0637 ± 0.0055 |
| CCCCC(O)c1ccccc1 (centres undefined) [Fenipentol] | 0.242 ± 0.0077 | 0.295 ± 0.005 | 0.253 ± 0.0059 | 0.233 ± 0.035 | 0.178 ± 0.0054 | 0.149 ± 0.0015 | 0.346 ± 0.079 | 0.357 ± 0.036 | 0.227 ± 0.013 | 0.227 ± 0.025 | 0.403 ± 0.0094 | 0.337 ± 0.017 |
| O=C(O[C@@H]1C[C@@H]2C[C@H]3C[C@H](C1)N2CC3=O)c1c[nH]c2ccccc12 [Dolasetron mesilate] | 0.204 ± 0.0058 | 0.25 ± 0.0086 | 0.238 ± 0.0033 | 0.137 ± 0.0054 | 0.0823 ± 0.0017 | 0.114 ± 0.0051 | 0.226 ± 0.044 | 0.482 ± 0.053 | 0.192 ± 0.019 | 0.217 ± 0.016 | 0.405 ± 0.016 | 0.23 ± 0.036 |
| OC(c1cc(C(F)(F)F)nc2c(C(F)(F)F)cccc12)C1CCCCN1 (centres undefined) [Mefloquine hydrochloride] | 0.0408 ± 0.00093 | 0.0401 ± 0.0013 | 0.0392 ± 0.0005 | 0.0403 ± 0.00056 | 0.0392 ± 0.00017 | 0.0398 ± 0.00036 | 0.0511 ± 0.0036 | 0.055 ± 0.0046 | 0.0464 ± 0.00035 | 0.0483 ± 0.0032 | 0.199 ± 0.23 | 0.0512 ± 0.00055 |
| CCCCC1=NC2(CCCC2)C(=O)N1Cc1ccc(-c2ccccc2-c2nnn[nH]2)cc1 [Irbesartan] | 0.152 ± 0.0053 | 0.227 ± 0.0037 | 0.21 ± 0.011 | 0.121 ± 0.0023 | 0.0979 ± 0.0024 | 0.13 ± 0.0027 | 0.198 ± 0.03 | 0.21 ± 0.029 | 0.204 ± 0.014 | 0.263 ± 0.048 | 0.346 ± 0.012 | 0.167 ± 0.014 |
